Screening results (PubChem BioAssay)
Giardia killer: Small Molecules that selectively kill Giardia lamblia: qHTS. 0.15% of 340,000 active. activity change, % at 7.66 µM, hits read low. Giardia lamblia trophozoite viability; in the data active = activity change below about -80%; inconclusive = between about -30% and that limit;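 also: parasites exposed to compound for two days anaerobically before the ATP read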
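Media and compound were dispensed first, then trophozoites at 100 cells/well; plates sat 48 hrs at 37 deg C without oxygen before ATP luminescence reagent was added and read after 15-30 min at room temperature.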
FBPA coupling cs: qHTS Assay for Inhibitors of Fructose-1,6-bisphosphate Aldolase from Giardia Lamblia: Coupling assay counterscreen; 0.67% of 290,000 active; coupling enzyme system counterscreen, AmpLite Red fluorescence; activity change, negative = inhibition, % at 58.2 µM, hits read low; in the data active = activity change below about -30%
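Fluorescence at 525 nm excitation and 598 nm emission measured inhibition of the coupled detection system without aldolase. Compounds (at 57.5 uM final) were preincubated 10 min at room temperature with coupling enzyme reagent before a 20 min substrate/AmpLite Red step.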
ELG1 repair inh: qHTS screen for small molecules that inhibit ELG1-dependent DNA repair in human embryonic kidney (HEK293T) cells expressing luciferase-tagged ELG1; HEK293T ELG1-luciferase reporter, luminescence, 16 h; DNA damage induced by 5-fluorouridine; Potency, µM (top dose mostly 46.1 µM), for the others: at the highest dose activity change, negative = inhibition, usual class: inhibitors; 2.3% of 330,000 active; also: potency is read from the fitted curve at half-maximal effect; nearly all actives have a fitted effect of over 55% in size
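Step one: seed 2,000 cells per well. Step two: pin-transfer compound or DMSO alongside 5-fluorouridine. Step three: incubate 16 hr, 37 °C, 5% CO2. Step four: add ONE-Glo, wait 30 min, read luminescence.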
Sfp PPTase inh: qHTS Assay for Inhibitors of Bacillus subtilis Sfp phosphopantetheinyl transferase (PPTase). 3.5% of 310,000 active. AID 1490, 2009. Biochemical Sfp PPTase activity, qHTS. 4'-phosphopantetheinyl transferase ffp (Bacillus subtilis), Q9F4F7. Potency, µM, inactives show largest response in the series, negative = inhibition, usual class: inhibitors;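 also: the enzyme is Sfp with the accession as filed and its product quenches rhodamine fluorescence; potency is read from the fitted curve at half-maximal effect; 0% = enzyme reaction without inhibitor and -100% = no enzyme wells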
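Buffer: 50 mM Hepes-Na pH 7.6, 10 mM MgCl2, 0.01% Nonidet P-40, 0.01% BSA. Enzyme 15 nM, pre-exposed to compound 15 min; substrates then added and fluorescence change tracked over 30 min.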
ELG1 FLuc counter: qHTS screen for small molecules that inhibit ELG1-dependent DNA repair: Hit Confirmation in Cell-Based Luciferin Assay | shares compounds with ELG1 repair inh | cell-free firefly luciferase luminescence counter-screen, ViewLux | Potency, µM (highest dose often 46.1 µM), without a hit: at the top dose activity change, negative = inhibition, hits mostly inhibitors | 3% of 350 active | AID 624247, 2012; also: potency is read from the fitted curve at half-maximal effect
ELG1-Luc inh: HTS assay for small molecules that inhibit ELG1-dependent DNA repair in human embryonic kidney (HEK293T) cells expressing luciferase-tagged ELG1: Hit Confirmation | shares compounds with ELG1 repair inh | HEK293T ELG1-luciferase levels, luminescence; cells co-treated with 5-fluorouridine | Potency, µM (top dose mostly 46.1 µM), without a hit: top-dose activity change, negative = inhibition, most hits filed as inhibitors | 68% of 670 active; also: potency is read from the fitted curve at half-maximal effect; nearly all actives have a fitted effect of over 55% in size
ELG1 MMS Luc: confirmation of human ELG1 repair inhibitors, MMS stimulated. 53% of 670 active. HEK293T luciferase-tagged ELG1 level, MMS stimulated. Potency, µM (doses to about 46.1 µM), inactives show top-dose activity change, negative = inhibition, usual class: inhibitors. shares compounds with ELG1 repair inh; also: potency is read from the fitted curve at half-maximal effect; nearly all actives have a fitted effect of over 60% in size
ELG1 5FU viab: qHTS screen for small molecules that inhibit ELG1-dependent DNA repair: Hit Confirmation with 5FU Viability. shares compounds with ELG1 repair inh. cell viability with 5-FU, ELG1-dependent repair. Potency, µM (highest dose often 46.1 µM), for the others: at the top dose activity change, negative = viability loss, hits mostly cytotoxic. 670 tested, under 10 active. AID 624250, 2012;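 also: ELG1-luc HEK293T cells cotreated with 5-fluorouridine at 10 µM final; potency is read from the fitted curve at half-maximal effect; viability measured 16 h after compound addition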
ELG1 MMS viab: qHTS screen for small molecules that inhibit ELG1-dependent DNA repair: Hit Confirmation with MMS Viability | AID 624251, 2012 | Potency, µM (doses to about 46.1 µM), without a hit: top-dose activity change, negative = viability loss, actives largely listed as cytotoxic | 33% of 670 active | Cell viability with MMS, ELG1-dependent DNA repair | shares compounds with ELG1 repair inh;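 also: ELG1-luc HEK293T cells co-treated with 10 µM MMS; potency is read from the fitted curve at half-maximal effect; viability read 16 h after compound addition; nearly all actives have a fitted effect of over 60% in size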
ELG1 unstim viab: qHTS screen for small molecules that inhibit ELG1-dependent DNA repair: Hit Confirmation with Unstimulated Viability Assay; shares compounds with ELG1 repair inh; cell viability counter-screen, unstimulated, luminescence; Potency, µM (top dose mostly 45.9 µM), for the others: at the top dose activity change, negative = loss of viability, hits mostly cytotoxic; 8% of 900 active; AID 624252, 2012;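 also: potency is read from the fitted curve at half-maximal effect; compound exposure lasted 16 hours before reading; nearly all actives have a fitted effect of over 55% in size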
FLuc enzyme: qHTS screen for small molecules that inhibit ELG1-dependent DNA repair: Hit Confirmation in Biochemical Luciferin Assay; shares compounds with ELG1 repair inh; purified firefly luciferase, luminescence counter-screen; Potency, µM (doses to about 57.5 µM), inactives show at the top dose activity, negative = inhibition, actives largely listed as inhibitors; 10% of 350 active; AID 624253, 2012; also: potency is read from the fitted curve at half-maximal effect
* marks the source's active call; other numbers are inactive results. Most compounds without a hit are left out; they make up all but 5.5% or so of the library. Unless noted, calls follow the shape of the dose curve; as a rule, active = well fitted curve in the direction sought with a large enough effect; inconclusive = small, poorly fitted or top-dose-only effect, or another doubt; inactive = no such curve, though single readings can be large; an effect the other way counts as inactive or inconclusive. Unless noted, % is scaled to controls: 0 for no effect and ±100 for the full control effect.

Results for CSc1ccccc1NC(=O)Cn1nc([N+](=O)[O-])c(Cl)c1C ?
Giardia killer: -29; FBPA coupling cs: 5; ELG1 repair inh: -5%; Sfp PPTase inh: 0%

How did COc1ccc(C(=O)Nc2ccncc2)cc1OC do in these assays?
Giardia killer: 5; FBPA coupling cs: -1; ELG1 repair inh: inconclusive; Sfp PPTase inh: -9%

Results for O=C(Nc1nc(-c2ccc3c(c2)OCCO3)cs1)c1ccc(S(=O)(=O)N2CCCCC2)cc1 ?
Giardia killer: 14; FBPA coupling cs: -1; ELG1 repair inh: 4.1µM*; Sfp PPTase inh: 12%; ELG1-Luc inh: inconclusive; ELG1 MMS Luc: 2.8µM*; ELG1 5FU viab: 7%; ELG1 MMS viab: 3.5µM*; ELG1 unstim viab: -18%

How did CN(C)c1ccc(-c2noc(C3CCN(S(=O)(=O)c4cccc(Cl)c4)CC3)n2)cc1 do in these assays?
Giardia killer: -11; FBPA coupling cs: -2; ELG1 repair inh: inconclusive; Sfp PPTase inh: 13%

Results for COc1cc(OC)cc(-c2c(-c3cccs3)c3cc(-c4ccc(C(N)=O)cc4)ccc3n2C)c1 ?
Giardia killer: -2; ELG1 repair inh: 20%

Results for CNC(=O)[C@@]1(C)C=C[C@@H](Cc2ccccc2)N1C(C)=O ?
FBPA coupling cs: 2; Sfp PPTase inh: 15%

How did COC(=O)c1cc(Cl)c(NC(=O)/C=C/c2ccc(Cl)cc2Cl)cc1OC do in these assays?
Giardia killer: -3; FBPA coupling cs: -1; ELG1 repair inh: 0%; Sfp PPTase inh: 5%

How did Cc1cccc(N(CC(O)CN2CCCC2)S(=O)(=O)c2ccccc2)c1 (configuration not stated) do in these assays?
Giardia killer: -9; FBPA coupling cs: 0; ELG1 repair inh: 13%; Sfp PPTase inh: 5%

What do the screens show for `Cc1ccccc1SCC(=O)N/N=C/c1ccc(F)cc1`?
Giardia killer: 3; FBPA coupling cs: -2; ELG1 repair inh: -8%; Sfp PPTase inh: -3%

What do the screens show for `O=C(NNC(=S)NC(=O)c1ccccc1[N+](=O)[O-])c1ccccc1`?
Giardia killer: 12; FBPA coupling cs: -1; ELG1 repair inh: -4%; Sfp PPTase inh: 16%

How did COc1ccc2cc3c(N)nn(C(=O)c4ccccc4[N+](=O)[O-])c3nc2c1 do in these assays?
Giardia killer: 4; FBPA coupling cs: -6; ELG1 repair inh: 2.3µM*; Sfp PPTase inh: -24%; ELG1-Luc inh: 1.8µM*; ELG1 MMS Luc: 14µM*; ELG1 5FU viab: 4%; ELG1 MMS viab: inconclusive; ELG1 unstim viab: inconclusive

What do the screens show for `Cc1ccc2c(c1)nnn2C1CCN(S(=O)(=O)c2ccc(C(=O)NC3CCCC3)cc2)CC1`?
Giardia killer: -18; FBPA coupling cs: 5; ELG1 repair inh: 4.5µM*; Sfp PPTase inh: 11%; ELG1-Luc inh: 3.1µM*; ELG1 MMS Luc: inconclusive; ELG1 5FU viab: inconclusive; ELG1 MMS viab: inconclusive; ELG1 unstim viab: inconclusive

Results for O=C1N=C(N2CCOCC2)S/C1=C\c1ccc(-c2ccccc2Cl)o1 ?
Giardia killer: 24; FBPA coupling cs: 1; ELG1 repair inh: inconclusive; Sfp PPTase inh: 7%

What do the screens show for `CC(C)CCN1CCc2nc(COc3ccccc3)c3c(c2C1)COC(C)C3` (configuration not stated)?
FBPA coupling cs: -1; Sfp PPTase inh: -2%

How did COc1ccc(CCN(Cc2cccs2)S(=O)(=O)c2ccc(S(=O)(=O)N3CCCCCC3)cc2)cc1OC do in these assays?
Giardia killer: 0; FBPA coupling cs: -4; ELG1 repair inh: 2.9µM*; Sfp PPTase inh: 12%; ELG1-Luc inh: inconclusive; ELG1 MMS Luc: 4.4µM*; ELG1 5FU viab: -10%; ELG1 MMS viab: 7.1µM*; ELG1 unstim viab: -17%

How did Cc1cccc(-n2nc([N+](=O)[O-])c(N3CCN(C(=O)c4ccco4)CC3)[n+]2[O-])c1 do in these assays?
Giardia killer: inconclusive; FBPA coupling cs: -1; ELG1 repair inh: -16%; Sfp PPTase inh: 22%

What do the screens show for `OC(Cc1ccnc2ccccc12)C(Cl)(Cl)Cl` (configuration not stated)?
Giardia killer: 8
